The text below walks through data of the supplement of paper PMC7184167.

Counter-ions that a name gives are not always drawn.

The subject of this assay is replication-induced senescent mouse newborn dermal fibroblasts (NBF). Briefly: relative cell viability of senescent cells (fraction); higher = less killing of senescent cells. The following applies: 1 µM; 3 days. The method, then: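 Replication-induced senescent newborn mouse skin fibroblasts (NBFs) in 24-well plates were treated with a Selleck FDA-approved drug library at 1 µM for 3 days.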
As for `Oc1ccc(OCc2ccccc2)cc1` [Monobenzone], the relative cell viability worked out at 0.981. Under `CS(=O)(=O)N1CCN(Cc2cc3nc(-c4cccc5[nH]ncc45)nc(N4CCOCC4)c3s2)CC1` [Pictilisib (GDC-0941)] stands 0.681; under `CCCc1nc2c(C)cc(-c3nc4ccccc4n3C)cc2n1Cc1ccc(-c2ccccc2C(=O)O)cc1` [Telmisartan], 1.15. For the molecule `NC(=O)C1CCCc2c1[nH]c1ccc(Cl)cc21` (stereo not given) [Selisistat (EX 527)], the relative cell viability worked out at 0.498. For the molecule `Nc1ncn([C@H]2C[C@H](O)[C@@H](CO)O2)c(=O)n1` [Decitabine], the relative cell viability was found to be 0.211. In turn, `COC(=O)[C@H](c1ccccc1Cl)N1CCc2sccc2C1` [Clopidogrel] displayed a relative cell viability of 0.983. `Cn1c(=O)c2[nH]cnc2n(C)c1=O` [Aminophylline] yielded a relative cell viability of 0.98. The molecule `CC(C)OC(=O)C(C(=O)OC(C)C)=C1SC=CS1` [Malotilate] gave a relative cell viability of 1.04.

`Oc1c(Cl)cc(Cl)c2cccnc12` [Chloroxine] had a relative cell viability of 0.982. In turn, `C[C@@H]1[C@H](O)[C@@H](C)/C=C/C=C/C=C/C=C/C=C/C=C/C=C/[C@H](O[C@@H]2O[C@H](C)[C@@H](O)[C@H](N)[C@@H]2O)C[C@@H]2O[C@](O)(C[C@@H](O)C[C@@H](O)[C@H](O)CC[C@@H](O)C[C@@H](O)CC(=O)O[C@H]1C)C[C@H](O)[C@H]2C(=O)O` [Amphotericin B] registered a relative cell viability of 0.766. With `CCN(CC)CCNC(=O)c1c(C)[nH]c(/C=C2\C(=O)Nc3ccc(F)cc32)c1C` [Sunitinib Malate], the relative cell viability is 1.1.

`Cc1ccnc2c1NC(=O)c1cccnc1N2C1CC1` [Nevirapine] registered a relative cell viability of 1.02.

The molecule `Cc1cn[nH]c1` [Fomepizole] returned a relative cell viability of 1.07. `Nc1ccc(O)c(C(=O)O)c1` [Mesalamine] displayed a relative cell viability of 0.351. Molecule `Cc1[nH]c(/C=C2\C(=O)Nc3ccccc32)c(C)c1CCC(=O)O` [Orantinib (TSU-68, SU6668)] registered a relative cell viability of 0.577.

`Clc1ccc(C(c2ccccc2Cl)C(Cl)Cl)cc1` (stereo not given) [Mitotane] yielded a relative cell viability of 1.16. `C[C@H]1C[C@H]2[C@@H]3CCC4=CC(=O)C=C[C@]4(C)[C@@]3(F)[C@@H](O)C[C@]2(C)[C@@]1(O)C(=O)CO` [Betamethasone] showed a relative cell viability of 0.229. Under `CCOC(=O)C1=C(COCCN)NC(C)=C(C(=O)OC)C1c1ccccc1Cl` (stereo not given) [Amlodipine Besylate] stands 0.987.

In turn, `Nc1ncn([C@@H]2O[C@H](CO)[C@@H](O)[C@H]2O)c(=O)n1` [Azacitidine] yielded a relative cell viability of 0.436. Under `CC1=C(/C=C/C(C)=C/C=C/C(C)=C/C(=O)O)C(C)(C)CCC1` [Tretinoin] stands 0.466; under `CO[C@H]1/C=C/O[C@@]2(C)Oc3c(C)c(O)c4c(O)c(c(/C=N/N5CCN(C6CCCC6)CC5)c(O)c4c3C2=O)NC(=O)/C(C)=C\C=C\[C@H](C)[C@H](O)[C@@H](C)[C@@H](O)[C@@H](C)[C@H](OC(C)=O)[C@@H]1C` [Rifapentine], 0.659.

`Cc1nc(Nc2ncc(C(=O)Nc3c(C)cccc3Cl)s2)cc(N2CCN(CCO)CC2)n1` [Dasatinib] gave a relative cell viability of 1.39. As for `CC(C)Cc1ccc(C(C)C(=O)O)cc1` (stereo not given) [Ibuprofen], the relative cell viability worked out at 0.765.

As for `Cc1ccccc1N1C(=O)c2cc(S(N)(=O)=O)c(Cl)cc2NC1C` (stereo not given) [Metolazone], the relative cell viability was determined as 0.962. `CC1(C)O[C@@H]2C[C@H]3[C@@H]4CCC5=CC(=O)C=C[C@]5(C)[C@H]4[C@@H](O)C[C@]3(C)[C@]2(C(=O)CO)O1` [Desonide]: the relative cell viability was 1.14. Under `CC(=O)OCC(=O)NCCCOc1cccc(CN2CCCCC2)c1` [Roxatidine Acetate HCl] stands 0.897. In turn, `CCCCC1C(=O)N(c2ccccc2)N(c2ccccc2)C1=O` [Phenylbutazone] returned a relative cell viability of 0.899. `CC(=O)O[C@H]1C(=O)[C@@]2(C)[C@H]([C@H](OC(=O)c3ccccc3)[C@]3(O)C[C@H](OC(=O)[C@H](O)[C@@H](NC(=O)c4ccccc4)c4ccccc4)C(C)=C1C3(C)C)[C@]1(OC(C)=O)CO[C@@H]1C[C@@H]2O` [Paclitaxel] gave a relative cell viability of 0.398. As to `CNC(=C[N+](=O)[O-])NCCSCc1ccc(CN(C)C)o1` [Ranitidine Hydrochloride], the relative cell viability amounted to 1.1. As to `CN1CCC(=C2c3ccccc3CCc3sccc32)CC1` [Pizotifen Malate], the relative cell viability was 0.0212.

The molecule `Cc1cc(Nc2cc(N3CCN(C)CC3)nc(Sc3ccc(NC(=O)C4CC4)cc3)n2)n[nH]1` [Tozasertib (VX-680, MK-0457)] had a relative cell viability of 0.364. In turn, `COc1cc2nccc(Oc3ccc(NC(=O)Nc4cc(C)on4)c(Cl)c3)c2cc1OC` [Tivozanib (AV-951)] had a relative cell viability of 1.04. The molecule `CN(Cc1cnc2nc(N)nc(N)c2n1)c1ccc(C(=O)N[C@@H](CCC(=O)O)C(=O)O)cc1` [Methotrexate] yielded a relative cell viability of 0.692.

For the molecule `CN(C/C=C/C#CC(C)(C)C)Cc1cccc2ccccc12` [Terbinafine], the relative cell viability worked out at 0.403. As to `Cc1ccc(Nc2nccc(N(C)c3ccc4c(C)n(C)nc4c3)n2)cc1S(N)(=O)=O`, the relative cell viability came to 1.05. In turn, `CC(=O)N[C@@H](CS)C(=O)O` [Acetylcysteine] showed a relative cell viability of 0.834. Take `COc1ccc(Cl)cc1C(=O)NCCc1ccc(S(=O)(=O)NC(=O)NC2CCCCC2)cc1` [Glyburide (Glibenclamide)]: the relative cell viability was 1.02. Molecule `C[C@]12CC[C@@H]3c4ccc(O)cc4CC[C@H]3[C@@H]1CCC2=O` [Estrone] had a relative cell viability of 1. With `Cn1cnc2c(F)c(Nc3ccc(Br)cc3Cl)c(C(=O)NOCCO)cc21` [Selumetinib (AZD6244)], the relative cell viability came out at 0.897.

`O=C(c1ccccc1)c1ccc2n1CCC2C(=O)O` (stereo not given) [Ketorolac]: the relative cell viability is 0.977.
